From PubChem BioAssay (NCI)
The panel holds about 83,000 compounds, 20% with a hit somewhere; the sample as a whole holds those more often.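 Step 1: grow cells in 96-well plates. Step 2: add test compound at a single concentration. Step 3: incubate 48 h. Step 4: record percent growth.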 Values without a mark were called inactive. The source made the active and inactive calls.

The compounds below were run on PC-3 prostate (assay: NCI-60 one-dose screen, 48 h (100 = growth as untreated, 0 = no growth, -100 = all killed)). Conditions: 10 µM unless noted.
Protocol: Growth inhibition of the PC-3 human tumor cell line is measured as a screen for anti-cancer activity. Cells are grown in 96 well plates and exposed to the test compound for 48 hours. Compounds are tested at a single concentration, which is 10^-5 M for most compounds. The reported endpoint is percent growth (GI% or GIPRCNT), where numbers from 0 - 100% represent growth inhibition, and numbers from -100% - 0 represent cell death. For example, a value of 40 represents 60% growth inhibition. A value of 0 means no net growth occurred over the course of the experiment. A value of -40 indicates 40% of cells at the beginning of the experiment died by the end of the experiment. A value of -100 means all cells are dead at the end of the experiment.
NCI-60 Human Tumor Cell Lines Screen was performed using the standard one-dose NCI protocol, which is described in more detail at https://dtp.cancer.gov/discovery_development/nci-60/default.htm.
Compounds with GIPRCNT values below 10 were considered active. Activity score was based on GIPRCNT using the following formula: […]
Score is 0 for GIPRCNT values of 100 or above, 50 for GIPRCNT values of 0, and 100 for GIPRCNT values of -100.

SMILES	growth
Nc1cccc2cccc(O)c12	69.6%
CCCNS(=O)(=O)c1ccc(Cl)cc1	92.9%
S=CN1CCCCC1	99.3%
Cc1ccc2[nH]c3ccccc3c2c1	89.1%
NC(=S)N/N=C/c1ccc(OC(=O)COc2ccc(Cl)cc2)cn1	64.3%
COc1cccc(C(=O)O)c1OC	96.3%
NNC(=O)CCCCl	104%
NC(=O)N1CCOCC1	87.1%
CCOS(=O)(=O)c1ccc([N+](=O)[O-])cc1	97.9%
CCOc1ccc(C(=O)NCC(C)C)cc1	98.1%
CCCCCCCCCCC(=O)CCCCCCCCCC	97.8%
CCOc1ccc2c(c1)c(C)cc(C)[n+]2CC	48.7%
CC(C)Sc1ncnc2nc[nH]c12	91.6%
c1ccc(-c2ccc3ccccc3c2)cc1	90.8%
C=CCC(OC(C)=O)c1ccc(OC)c(OC)c1 (stereo not given)	92.5%
CC(C)c1ccc(C(=O)OCCCl)cc1	106%
Oc1ccc(CCC2CCNc3ccccc32)cc1 (stereo not given)	60.7%
CCOC(=O)/C(O)=C(\C=N\C(=S)Nc1ccc(Cl)c(Cl)c1)C(=O)OCC	86.9%
CS(=O)CC(=N\O)/C(CS(C)=O)=N\O (stereo not given)	104%
ClCC(Cl)[C@@H]1CC2C=CC1C2 (stereo not given in full)	102%

SMILES	growth
Cc1[nH]n(-c2ccccc2)c(=O)c1C=NC(=S)C(N)=S	85.8%
O=[n+]1ccn([O-])c2ccccc21	92.1%
C=C1C(=O)C2CCC1C2 (stereo not given)	105%
Cc1[nH]nc(C(N)=O)c1[N+](=O)[O-]	100%
Cc1ccc2nc(N)nnc2c1	96%
CCNCC(C)(C)O	91.5%
C=CCc1cc(OC)c(O)c(OC)c1	95.4%
Cc1ccc(S(=O)(=O)Oc2ccc3sc4c(CO)ccc(NCCN(C)C)c4c(=O)c3c2)cc1	-86.8% [100 µM] (active)
Cc1cc2nc(C)c(C)nc2cc1C	81.4%
CCCCOC(=O)c1ccc(NC(=O)CCl)cc1	51.7%
NC(=O)c1cc2c3ccccc3ccn2c1-c1ccccc1	37.3%
Cc1c(Cl)cccc1NC(=S)NC(=O)c1ccccc1	89.2%
CCCCNc1ccc(-c2ccc(NCCCC)cc2)cc1	71.7%
CCCCCC/C=C\CCCCCCCCCc1cc(O)cc(OC)c1O	1.77% (active)
O=C(Nc1cccc(Cl)c1)c1ccc(Cl)cc1Cl	82.2%
N#C/C(=C\c1ccc2c(c1)OCO2)c1ccccc1	84.8%
Cn1c(=O)c2[nH]c(CCCCC(=O)O)nc2n(C)c1=O	92.4%
COc1ccc(-c2csc(NC(=O)Nc3nc(-c4ccc(OC)cc4)cs3)n2)cc1	67.4%
NC(CCl)=NCC12CC3CC(CC(C3)C1)C2	7.42% (active)
N#Cc1ccc(OC(=O)Nc2cc(Cl)cc(Cl)c2)cc1	-9.43% [100 µM] (active)
